Results on 48 compounds are retold here after the supplement of paper PMC4371806.

For the assay, the system named is Escherichia coli BW25113. Nature of the assay: plate-normalized OD600 growth (mean of duplicates) (OD600 (normalized)); higher = more growth (less inhibition). The following applies: 10 µM. Here is the method:
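E. coli BW25113 in LB (100 µl, 96-well, no shaking) was exposed to 10 µM of each compound from a ~30,000-member library and grown at 37°C for 24 h or 15°C for 48 h, in duplicate. Growth was read as OD600 and the duplicate ODs were normalized across screening plates to correct plate-to-plate variation. Hits were >3σ below the mean OD600 at 15°C and <2σ below the mean at 37°C.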

SMILES strings stand for the structures. The full ranking holds about 2,300 compounds; the median of “plate-normalized OD600 growth (mean of duplicates)” is about 0.29, and the lowest 2% start at about 0.22. This excerpt belongs to a sample that is enriched for the lowest values.

For the compound `CCN(CC)C(=O)NC(=O)c1c(C)cc(Cl)nc1Cl`, the “plate-normalized OD600 growth” value runs as follows: (temperature: 15°C, 48 h) 0.243; (temperature: 37°C, 24 h) 0.63.

On to `Cc1ccc(C2=Nc3ccccc3N=C(C(Cl)Cl)C2)cc1`, for which the “plate-normalized OD600 growth” value is 0.25 (temperature: 15°C, 48 h) and 0.629 (temperature: 37°C, 24 h).

Consider `Cc1ccc(C(=O)c2sc3nc(-c4cccs4)cc(C(F)(F)F)c3c2N)cc1`, for which the “plate-normalized OD600 growth” value reads like this: (temperature: 15°C, 48 h) 0.239; (temperature: 37°C, 24 h) 0.623.

As to `Cc1cccc(NC(=O)COc2ccccc2C(=O)NCCNc2ccc([N+](=O)[O-])cc2)c1`, the “plate-normalized OD600 growth” value by setting is: (temperature: 15°C, 48 h) 0.209; (temperature: 37°C, 24 h) 0.656.

Regarding `CSc1ccc(/C=C2\N=C(c3ccccc3)N(c3ccc(C(=O)Nc4ccc(Br)cc4)cc3)C2=O)cc1`, the “plate-normalized OD600 growth” value turned out to be 0.257 (temperature: 15°C, 48 h) and 0.649 (temperature: 37°C, 24 h).

For the compound `C/C(=N/OC(=O)c1ccc(Cl)cc1)c1ccc(F)cc1`, the “plate-normalized OD600 growth” value (temperature: 15°C, 48 h) was 0.236 and the “plate-normalized OD600 growth” value (temperature: 37°C, 24 h) amounted to 0.601.

`Cc1cccc(-n2c(C)cc(C=Nc3ccc(Cl)cc3O)c2C)c1`: the “plate-normalized OD600 growth” value by setting is: (temperature: 15°C, 48 h) 0.249; (temperature: 37°C, 24 h) 0.613.

`COc1ccc(Nc2nc(Cl)nc(NCCC3=CCCCC3)n2)cc1`: the “plate-normalized OD600 growth” value came to 0.257 (temperature: 15°C, 48 h) and 0.602 (temperature: 37°C, 24 h).

For `COc1ccc(Nc2nc(N/N=C/c3ccc(-c4cccc(C(=O)O)c4)o3)nc(Nc3ccccc3)n2)cc1`, the “plate-normalized OD600 growth” value is, setting by setting: (temperature: 15°C, 48 h) 0.226; (temperature: 37°C, 24 h) 0.634.

On to `O=C(Nc1ccc(S(=O)(=O)Nc2cccc(Cl)c2Cl)cc1)C1COc2ccccc2O1` (stereo unspecified), for which the “plate-normalized OD600 growth” value (temperature: 15°C, 48 h) was 0.262 and the “plate-normalized OD600 growth” value (temperature: 37°C, 24 h) stood at 0.62.

Take `O=C(NNC(=O)c1ccccc1OCc1ccccc1)c1ccc(Cl)c(Cl)c1`: the “plate-normalized OD600 growth” value runs as follows: (temperature: 15°C, 48 h) 0.216; (temperature: 37°C, 24 h) 0.606.

Regarding `Cc1ccc2c(c1)N(CCO)C(C)(C)CC2C` (stereo unspecified), the “plate-normalized OD600 growth” value was 0.211 (temperature: 15°C, 48 h) and 0.651 (temperature: 37°C, 24 h).

Consider `CSc1nc2sc(C)c(C)c2c(=O)n1-c1ccccc1`, for which the “plate-normalized OD600 growth” value by setting is: (temperature: 15°C, 48 h) 0.219; (temperature: 37°C, 24 h) 0.653.

Take `O=C(/C=C/c1cccs1)C(C(=O)c1ccccc1)=C1SCCCCS1`: the “plate-normalized OD600 growth” value by setting is: (temperature: 15°C, 48 h) 0.244; (temperature: 37°C, 24 h) 0.615.

With `Cc1cc(N2CCCC2)ccc1/C=N/n1cnnc1`, the “plate-normalized OD600 growth” value amounted to 0.259 (temperature: 15°C, 48 h) and 0.687 (temperature: 37°C, 24 h).

With `CCc1c(C)nc2cc(-c3ccc(Cl)cc3)[nH]n2c1=O`, the “plate-normalized OD600 growth” value is, setting by setting: (temperature: 15°C, 48 h) 0.214; (temperature: 37°C, 24 h) 0.632.

On to `CSCCC(NC(=O)c1ccccc1)C(=O)OCC(=O)Nc1ccccc1C#N` (stereo unspecified), for which the “plate-normalized OD600 growth” value (temperature: 15°C, 48 h) was 0.236 and the “plate-normalized OD600 growth” value (temperature: 37°C, 24 h) stood at 0.619.

As to `O=C(Nc1ccc(F)c(Cl)c1)c1ccc(N2C(=O)/C(=C/c3ccccc3)N=C2c2ccccc2)cc1`, the “plate-normalized OD600 growth” value (temperature: 15°C, 48 h) came to 0.238 and the “plate-normalized OD600 growth” value (temperature: 37°C, 24 h) is 0.653.

For `Cc1oc(-c2ccccc2)cc1C(=O)N1CCN(c2ccc([N+](=O)[O-])cc2)CC1`, the “plate-normalized OD600 growth” value runs as follows: (temperature: 15°C, 48 h) 0.265; (temperature: 37°C, 24 h) 0.667.

As to `Cc1noc(N)c1C(N)=S`, the “plate-normalized OD600 growth” value came to 0.247 (temperature: 15°C, 48 h) and 0.612 (temperature: 37°C, 24 h).

In the case of `CCOc1ccc(-c2[nH]nc3c2C2(C(=O)Nc4ccc(C)c(Br)c42)C(C#N)=C(N)O3)cc1` (stereo unspecified), the “plate-normalized OD600 growth” value by setting is: (temperature: 15°C, 48 h) 0.245; (temperature: 37°C, 24 h) 0.6.

On to `CCOc1ccc(-n2nc3ccc(NC(=O)COc4ccccc4C)cc3n2)cc1`, for which the “plate-normalized OD600 growth” value was 0.235 (temperature: 15°C, 48 h) and 0.616 (temperature: 37°C, 24 h).

Consider `N#CC1=C2N=C(N)c3c(sc4c3CCCC4)N2C2=C(C(=O)CCC2)C1c1cccnc1` (stereo unspecified), for which the “plate-normalized OD600 growth” value turned out to be 0.246 (temperature: 15°C, 48 h) and 0.624 (temperature: 37°C, 24 h).

With `CCN(CC)c1ccc(NC(=O)c2c(F)cccc2F)c(N(CC)CC)n1`, the “plate-normalized OD600 growth” value (temperature: 15°C, 48 h) is 0.235 and the “plate-normalized OD600 growth” value (temperature: 37°C, 24 h) worked out at 0.602.

For the compound `COc1ccc(S(=O)(=O)N(Cc2ccccc2)c2ccccc2C(=O)N/N=C(\C)c2ccccc2O)cc1`, the “plate-normalized OD600 growth” value reads like this: (temperature: 15°C, 48 h) 0.259; (temperature: 37°C, 24 h) 0.618.

As for `CC(C)(C)OC(=O)NC1CCN(C(=O)c2ccc(Cl)cc2Cl)CC1`, the “plate-normalized OD600 growth” value was found to be 0.244 (temperature: 15°C, 48 h) and 0.629 (temperature: 37°C, 24 h).

`O=C1CC(NCc2ccco2)C(=O)N1c1ccc(OC(F)(F)Cl)cc1` (stereo unspecified): the “plate-normalized OD600 growth” value is, setting by setting: (temperature: 15°C, 48 h) 0.268; (temperature: 37°C, 24 h) 0.642.

For `CC1=C(C#N)C(c2c(C)[nH]n(-c3ccccc3)c2=O)(C(F)(F)F)C(=O)N1` (stereo unspecified), the “plate-normalized OD600 growth” value reads like this: (temperature: 15°C, 48 h) 0.26; (temperature: 37°C, 24 h) 0.62.

As for `C=CCn1c(C(O)c2ccccc2)n[nH]c1=S` (stereo unspecified), the “plate-normalized OD600 growth” value is, setting by setting: (temperature: 15°C, 48 h) 0.247; (temperature: 37°C, 24 h) 0.613.

Consider `COc1cc2c(cc1OC)C(C)N(S(=O)(=O)c1cn(C)c(C)n1)CC2` (stereo unspecified), for which the “plate-normalized OD600 growth” value runs as follows: (temperature: 15°C, 48 h) 0.245; (temperature: 37°C, 24 h) 0.611.

Take `c1ccc2c(c1)OCCCOc1ccccc1OCCCO2`: the “plate-normalized OD600 growth” value (temperature: 15°C, 48 h) is 0.251 and the “plate-normalized OD600 growth” value (temperature: 37°C, 24 h) came to 0.607.

For `C/C(=N/O)c1ccc2c(c1)C(C)(C)CCC2(C)C`, the “plate-normalized OD600 growth” value came out at 0.256 (temperature: 15°C, 48 h) and 0.629 (temperature: 37°C, 24 h).

Consider `Cc1cc2c(cc1C)CN(c1ccc(C(=O)N/N=C/c3ccccc3O)cc1)C2`, for which the “plate-normalized OD600 growth” value (temperature: 15°C, 48 h) came out at 0.25 and the “plate-normalized OD600 growth” value (temperature: 37°C, 24 h) was found to be 0.63.

On to `COc1ccc(/C(C)=N\NC2=NCCCN2)cc1`, for which the “plate-normalized OD600 growth” value reads like this: (temperature: 15°C, 48 h) 0.214; (temperature: 37°C, 24 h) 0.597.

For `O=[N+]([O-])c1ccc2c(c1)S(=O)(=O)N=C2Nc1cc(Cl)ccc1Cl`, the “plate-normalized OD600 growth” value (temperature: 15°C, 48 h) stood at 0.251 and the “plate-normalized OD600 growth” value (temperature: 37°C, 24 h) worked out at 0.626.

As for `Cc1ccc(NC(=O)CCN2CCN(c3ccccc3)CC2)cc1`, the “plate-normalized OD600 growth” value reads like this: (temperature: 15°C, 48 h) 0.26; (temperature: 37°C, 24 h) 0.612.

Turning to `CCN=C(NCC)SC1CC(=O)N(c2ccc(C(=O)O)cc2)C1=O` (stereo unspecified), the “plate-normalized OD600 growth” value (temperature: 15°C, 48 h) was 0.246 and the “plate-normalized OD600 growth” value (temperature: 37°C, 24 h) amounted to 0.617.

Consider `O=C(CSc1nc2ccccc2[nH]1)Nc1nc2ccccc2s1`, for which the “plate-normalized OD600 growth” value reads like this: (temperature: 15°C, 48 h) 0.244; (temperature: 37°C, 24 h) 0.604.

As for `NS(=O)(=O)c1ccc(-n2ncc3ccccc3c2=O)cc1`, the “plate-normalized OD600 growth” value is, setting by setting: (temperature: 15°C, 48 h) 0.214; (temperature: 37°C, 24 h) 0.646.

As for `Cc1ccc(N=Cc2ccc(Sc3nc4ccccc4s3)o2)cc1`, the “plate-normalized OD600 growth” value reads like this: (temperature: 15°C, 48 h) 0.245; (temperature: 37°C, 24 h) 0.625.

In the case of `Cc1cc(/C=N/NC(=O)c2cc3ccccc3o2)c(C)n1-c1ccc(C23CC4CC(CC(C4)C2)C3)cc1`, the “plate-normalized OD600 growth” value reads like this: (temperature: 15°C, 48 h) 0.244; (temperature: 37°C, 24 h) 0.607.

For the compound `Cc1ccc(N(C)C(=S)Nc2ccc3nc[nH]c(=O)c3c2)cc1C`, the “plate-normalized OD600 growth” value by setting is: (temperature: 15°C, 48 h) 0.237; (temperature: 37°C, 24 h) 0.625.

`CN1N=C(SCc2ccc(Cl)cc2Cl)Sc2c1cnn(C)c2=O`: the “plate-normalized OD600 growth” value runs as follows: (temperature: 15°C, 48 h) 0.25; (temperature: 37°C, 24 h) 0.591.

Turning to `CC(=O)c1cnn(-c2ccccc2)c1C`, the “plate-normalized OD600 growth” value stood at 0.259 (temperature: 15°C, 48 h) and 0.623 (temperature: 37°C, 24 h).

For the compound `CC1(C)C2CCC1(C)C(N/C(=C(/C(Cl)=C(Cl)Cl)[N+](=O)[O-])n1nnc3ccccc31)C2` (stereo unspecified), the “plate-normalized OD600 growth” value is, setting by setting: (temperature: 15°C, 48 h) 0.253; (temperature: 37°C, 24 h) 0.629.

Take `C=CCn1c2ccccc2c2nnc(SCC(=O)Nc3ncccn3)nc21`: the “plate-normalized OD600 growth” value (temperature: 15°C, 48 h) was 0.245 and the “plate-normalized OD600 growth” value (temperature: 37°C, 24 h) was 0.599.

With `Clc1ccc2nc(N3CCOCC3)nc(-c3ccccc3)c2c1`, the “plate-normalized OD600 growth” value runs as follows: (temperature: 15°C, 48 h) 0.251; (temperature: 37°C, 24 h) 0.61.

`CCOc1ccc(NC(=O)CSc2nc(C)cc(COC)c2C#N)cc1`: the “plate-normalized OD600 growth” value reads like this: (temperature: 15°C, 48 h) 0.21; (temperature: 37°C, 24 h) 0.638.
